Values joined by “and” are separate entries in the source; they are usually repeats but may differ in a detail not shown here. Identical values can stand only once. Hit rate of the full screen: of about 5,500 compounds, about 2,000 (36%) were called active. About 18% were inconclusive and are not listed. Cut-off read from the data, not from the text of the source: active = normalized growth mostly below about 0.91 (no sharp cut-off); inconclusive = no clear call, values can overlap the other calls; inactive = mostly above about 0.92. Some of the results follow.
Assay: chemical genetic growth profiling, strain panel (AID 1159580);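 note: tested at 20 µM; growth read once vehicle control cultures reached saturation at 30 °C; 1 = growth at the plate median or of vehicle wells; lower values mean less growth of the strain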
Settings: S. cerevisiae deletion strains, growth OD

Measured: normalized growth

NC(=O)c1cnccn1
inactive: locus YAL013W, strain DEP1, stronger effect = lower value 1.01 and 1.02 | locus YAL021C, strain ccr4, stronger effect = lower value 0.992 | locus YAL026C, strain drs2, stronger effect = lower value 1.01 | locus YAL030W, strain snc1, stronger effect = lower value 0.996 | locus YAL040C, strain CLN3, stronger effect = lower value 1 | locus YBL061C, strain skt5, stronger effect = lower value 0.988 | locus YBR009C, strain hhf1, stronger effect = lower value 1.01 | locus YBR021W, strain FUR4, stronger effect = lower value 1.02 | locus YBR023C, strain chs3, stronger effect = lower value 1.01 | locus YBR171W, strain sec66, stronger effect = lower value 0.968 | locus YBR229C, strain ROT2, stronger effect = lower value 1 | locus YBR231C, strain swc5, stronger effect = lower value 0.984 | locus YBR279W, strain paf1, stronger effect = lower value 1 | locus YCL011C, strain gbp2, stronger effect = lower value 1 | locus YCL016C, strain dcc1, stronger effect = lower value 1.01 | locus YCL029C, strain bik1, stronger effect = lower value 1 | locus YCL061C, strain MRC1 (second series), stronger effect = lower value 1.01 | locus YCL069W, strain vba3, stronger effect = lower value 1 | locus YCR088W, strain abp1, stronger effect = lower value 0.981 | locus YDL005C, strain med2, stronger effect = lower value 0.974 | locus YDL035C, strain GPR1, stronger effect = lower value 1.01 | locus YDL040C, strain nat1, stronger effect = lower value 0.984 | locus YDL074C, strain BRE1, stronger effect = lower value 1 | locus YDL101C, strain DUN1, stronger effect = lower value 1.01 | locus YDL134C, strain PPH21, stronger effect = lower value 1.01 | locus YDL185W, strain tfp1, stronger effect = lower value 1.02 | locus YDL192W, strain arf1, stronger effect = lower value 1.01 | locus YDR001C, strain nth1, stronger effect = lower value 0.996 | locus YDR069C, strain doa4, stronger effect = lower value 0.982 | locus YDR101C, strain arx1, stronger effect = lower value 1 | locus YDR137W, strain rgp1, stronger effect = lower value 0.98 | locus YDR150W, strain NUM1, stronger effect = lower value 0.993 and 1 | locus YDR159W, strain sac3, stronger effect = lower value 1 | locus YDR162C, strain NBP2, stronger effect = lower value 1.01 | locus YDR195W, strain ref2 0.905 | locus YDR297W, strain sur2, stronger effect = lower value 0.994 | locus YDR318W, strain mcm21, stronger effect = lower value 1.02 | locus YDR334W, strain swr1, stronger effect = lower value 0.98 | locus YDR335W, strain msn5, stronger effect = lower value 0.99 | locus YDR363W, strain ESC2, stronger effect = lower value 0.964 | locus YDR388W, stronger effect = lower value 1.01 | locus YDR392W, strain spt3, stronger effect = lower value 1.05 | locus YDR502C, strain sam2, stronger effect = lower value 1.01 | locus YEL003W, strain gim4, stronger effect = lower value 0.992 | locus YEL037C, strain rad23, stronger effect = lower value 0.995 | locus YEL061C, strain CIN8 (second series), stronger effect = lower value 0.994 | locus YEL061C, strain CIN8, stronger effect = lower value 1 | locus YER002W, strain NOP16, stronger effect = lower value 1.01 | locus YER015W, strain faa2, stronger effect = lower value 0.995 | locus YER016W, strain bim1, stronger effect = lower value 1 | locus YER110C, stronger effect = lower value 0.995 | locus YER111C, strain swi4, stronger effect = lower value 0.993 | locus YER155C, strain BEM2 (second series), stronger effect = lower value 0.955 | locus YER155C, strain BEM2, stronger effect = lower value 1.01 | locus YER167W, strain BCK2, stronger effect = lower value 1.01 | locus YFR010W, strain ubp6, stronger effect = lower value 0.979 | locus YGL078C, strain dbp3, stronger effect = lower value 0.993 | locus YGL086W, strain mad1, stronger effect = lower value 1.02 | locus YGL167C, strain pmr1, stronger effect = lower value 0.987 | locus YGL173C, strain kem1, stronger effect = lower value 0.983 | locus YGL227W, strain vid30, stronger effect = lower value 0.991 | locus YGL240W, strain doc1, stronger effect = lower value 0.959 | locus YGL248W, strain PDE1, stronger effect = lower value 1 | locus YGL253W, strain hxk2, stronger effect = lower value 1.02 | locus YGR135W, strain pre9, stronger effect = lower value 0.996 | locus YGR229C, strain SMI1, stronger effect = lower value 1.03 and 1.02 | locus YGR252W, strain gcn5, stronger effect = lower value 0.988 | locus YHR013C, strain ard1, stronger effect = lower value 0.966 | locus YHR027C, strain rpn1, stronger effect = lower value 0.995 | locus YHR030C, strain SLT2, stronger effect = lower value 1 and 1.07 | locus YHR079C, strain IRE1 (second series), stronger effect = lower value 1.01 | locus YHR079C, strain IRE1, stronger effect = lower value 1.03 | locus YHR094C, strain hxt1, stronger effect = lower value 0.999 | locus YHR129C, strain ARP1, stronger effect = lower value 0.996 | locus YHR142W, strain chs7, stronger effect = lower value 0.992 | locus YHR200W, strain rpn10, stronger effect = lower value 1 | locus YIL066C, strain RNR3, stronger effect = lower value 1.01 | locus YIL073C, strain SPO22, stronger effect = lower value 1.06 | locus YIL125W, strain kgd1, stronger effect = lower value 0.999 | locus YIR030C, strain dcg1, stronger effect = lower value 1 | locus YJL092W, strain hpr5, stronger effect = lower value 0.974 | locus YJL095W, strain BCK1 (second series), stronger effect = lower value 0.995 | locus YJL095W, strain BCK1, stronger effect = lower value 0.997 and 1.06 | locus YJL115W, strain asf1, stronger effect = lower value 0.995 | locus YJL129C, strain trk1, stronger effect = lower value 0.981 | locus YJL134W, strain LCB3, stronger effect = lower value 1.01 | locus YJL154C, strain vps35, stronger effect = lower value 0.991 | locus YJL164C, strain tpk1, stronger effect = lower value 1.01 | locus YJL166W, strain qcr8, stronger effect = lower value 0.969 | locus YJL168C, strain set2, stronger effect = lower value 1.01 | locus YJL187C, strain SWE1 (second series), stronger effect = lower value 1.01 | locus YJR043C, strain POL32, stronger effect = lower value 1 | locus YJR066W, strain TOR1, stronger effect = lower value 1

From PubChem BioAssay AID1159580 (chemical genetic matrix, 2015)
